Measured values: PubChem BioAssay AID1779 (Sanford-Burnham Center for Chemical Genomics, 2009)
Screen size: about 290,000 compounds; about 160 (0.055%) were called active. This is one part of a sample in which actives are shown more often than they occur. Rule as the data show it: active = inhibition above about 50%; inactive = the rest.

The compounds below were run against Tyrosine-protein phosphatase non-receptor type 22 (Homo sapiens) (UniProt Q9Y2R2) (assay: PTPN22 lymphoid phosphatase activity blockers – biochemical, fluorescence intensity, uHTS (AID 1779;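 also: plate controls were vehicle with enzyme for no effect and no enzyme for full effect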)). Settings: recombinant LYP phosphatase, at 11.5 µM, hits give high values.
Chain of Tyrosine-protein phosphatase non-receptor type 22 (Homo sapiens) (Q9Y2R2 whole entry, looked up): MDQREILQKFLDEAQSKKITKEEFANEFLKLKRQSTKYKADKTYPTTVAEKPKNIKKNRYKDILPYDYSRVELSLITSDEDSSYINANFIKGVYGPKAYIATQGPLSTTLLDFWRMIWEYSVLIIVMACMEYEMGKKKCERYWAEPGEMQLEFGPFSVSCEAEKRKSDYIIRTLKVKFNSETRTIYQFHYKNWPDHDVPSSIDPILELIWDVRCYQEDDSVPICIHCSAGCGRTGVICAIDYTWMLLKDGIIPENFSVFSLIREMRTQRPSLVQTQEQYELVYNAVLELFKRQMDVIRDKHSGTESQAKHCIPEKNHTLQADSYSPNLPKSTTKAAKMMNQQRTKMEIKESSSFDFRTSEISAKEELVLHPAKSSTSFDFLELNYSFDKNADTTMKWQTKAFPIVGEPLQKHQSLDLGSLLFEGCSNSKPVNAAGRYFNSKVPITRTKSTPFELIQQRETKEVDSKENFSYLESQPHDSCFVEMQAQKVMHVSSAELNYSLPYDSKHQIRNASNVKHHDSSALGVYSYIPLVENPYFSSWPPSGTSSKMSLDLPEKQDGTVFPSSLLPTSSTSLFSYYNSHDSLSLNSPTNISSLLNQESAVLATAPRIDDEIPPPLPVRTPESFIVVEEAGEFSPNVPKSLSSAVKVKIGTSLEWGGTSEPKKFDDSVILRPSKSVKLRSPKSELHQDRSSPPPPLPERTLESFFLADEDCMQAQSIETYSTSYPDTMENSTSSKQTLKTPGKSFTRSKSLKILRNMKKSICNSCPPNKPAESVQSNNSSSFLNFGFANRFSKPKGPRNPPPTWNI

Row | SMILES | inhibition
1 | Cc1ccc(OCC(=O)N/N=C/c2ccco2)cc1 | -5.1% (inactive)
2 | CC(=O)Nc1ccc(NC(=O)C2C3C=CC(C3)C2C(=O)O)cc1 (centres undefined) | -6.4% (inactive)
3 | CN1CCN(S(=O)(=O)c2ccc3ccccc3c2)CC1 | -4.3% (inactive)
4 | O=C(Nc1c(F)cccc1F)c1ccc2c(c1)CCN2S(=O)(=O)c1ccccc1 | -8.4% (inactive)
5 | Cc1c(C(=O)O)sc2nc(/C=C/c3cccc(F)c3)[nH]c(=O)c12 | -4.3% (inactive)
6 | O=C(O)c1ccccc1NC(=O)c1cc(-c2ccccc2)nc2ccccc12 | -12.6% (inactive)
7 | CCCOC(=O)c1c(-c2ccc(C)cc2C)csc1NC(=O)C1C2CCC(O2)C1C(=O)O (centres undefined) | 66.6% (active)
8 | COc1cc(/C=C2\SC(=O)N(Cc3ccc(F)cc3)C2=O)cc([N+](=O)[O-])c1O | 0.7% (inactive)
9 | O=C(Nc1nccs1)c1ccc(S(=O)(=O)NCC2CCCCC2)cc1 | 9.6% (inactive)
10 | CC(=O)c1ccc2c(c1)C1C=CCC1C(C(=O)O)N2 (centres undefined) | 3.3% (inactive)
11 | Cn1nc(-c2ccccn2)nc2c(=O)n(C)c(=O)nc1-2 | 73.5% (active)
12 | Cc1ccccc1NC(=S)NC(NC(=O)c1ccccc1C)C(Cl)(Cl)Cl (centres undefined) | -5.7% (inactive)
13 | Cc1ccc(S(=O)(=O)NNC(=O)c2ccoc2C)cc1 | -5.8% (inactive)
14 | CCOC1(C)OCC(=O)[C@]2(CCC3C4CCC5=CC(=O)C=CC5(C)C4C(=O)CC32C)O1 (some centres undefined) | 55.8% (active)
15 | CCc1nnc(NS(=O)(=O)c2ccc(NC(=O)c3cc4ccccc4oc3=O)cc2)s1 | 1.9% (inactive)
16 | Cc1ccc2nsnc2c1NC(=O)CCl | -1.6% (inactive)
17 | COc1ccc(/C=C2\SC(N)=NC2=O)cc1Br | -4.5% (inactive)
18 | COc1ccc(C2CC(c3cccs3)=NN2C(=O)CSc2nncn2C)cc1OC (centres undefined) | 7.7% (inactive)
19 | CCOc1ccc(N(CC(=O)NC(C)C)C(=O)CCC(=O)Nc2ccccn2)cc1 | 2.9% (inactive)
20 | COc1cccc(-c2onc3ccc(C(=O)/C=C/N(C)C)cc23)c1 | 2.8% (inactive)

Row | SMILES | inhibition
21 | CCC(=O)N(Cc1cc2cc(OC)ccc2[nH]c1=O)c1cccc(C)c1 | -4.9% (inactive)
22 | CCCCc1nc(S(=O)(=O)c2ccc(Cl)cc2)c(N2CCOCC2)o1 | -7.7% (inactive)
23 | O=C(O)CC/C(=N/NC(=O)c1cn(-c2ccccc2)nc1-c1ccccc1)C(=O)O | -3.5% (inactive)
24 | Cc1c(N=Nc2ccc(O)cc2)c(=O)n(-c2ccccc2)n1C | -2.3% (inactive)
25 | CC(=O)OCC(=O)[C@@]1(O)CC[C@H]2[C@@H]3CCC4=CC(=O)C=C[C@]4(C)[C@H]3C(=O)C[C@@]21C | -4.3% (inactive)
26 | CCOC(=O)c1sc2nc3c(SCC(=O)O)cc(C(=O)c4cc(F)ccc4O)cn3c(=O)c2c1C | 5.2% (inactive)
27 | Cc1nn(C)c(C(=O)N/N=C/c2cccnc2)c1Cl | -2.8% (inactive)
28 | COc1ccc(Cc2nnc(NC(=O)c3ccccc3F)s2)cc1 | -0.8% (inactive)
29 | Cc1cccc(N2CCN(C(=O)Cn3c(=O)[nH]c4ccsc4c3=O)CC2C)c1 (centres undefined) | -8.5% (inactive)
30 | Cc1nc2ccccc2cc1C(=O)NCc1ccco1 | 1.1% (inactive)
31 | Cc1cc(NC(=O)c2cc(-c3ccc(C)s3)nc3ccccc23)no1 | -4.3% (inactive)
32 | COc1ccc(OCC(=O)N/N=C/c2ccc(OC)c(OC)c2C(=O)O)cc1 | 53.1% (active)
33 | O=C1C2C(C(=O)N1/N=C/c1ccc([N+](=O)[O-])o1)C1C=CC2C12CC2 (centres undefined) | -11.3% (inactive)
34 | O=C(NCc1ccncc1)c1cncc(Br)c1 | -9.5% (inactive)
35 | CCN(CC)CCNC(=O)C1CCN(S(=O)(=O)N2CCCCC2)CC1 | -7.2% (inactive)
36 | Cc1cc(Cl)ccc1OCc1n[nH]c(=S)n1C1CCCCC1 | 4% (inactive)
37 | COc1ccc(N2CCN(C(=O)c3ccc(S(=O)(=O)N4CCCC4)cc3)CC2)cc1 | -0.4% (inactive)
38 | CCCC[N+](C)(C)CCC(=O)NC(C)(C)CS(=O)(=O)[O-] | -4.3% (inactive)
39 | CCS(=O)(=O)N1CCN(S(=O)(=O)c2ccc3ccccc3c2)CC1 | -9.2% (inactive)
40 | Cc1c(-n2c(=S)[nH]c3ccccc3c2=O)c(=O)n(-c2ccccc2)n1C | -7.5% (inactive)

Row | SMILES | inhibition
41 | O=C(NCc1ccccc1)c1cncc(Br)c1 | 67.8% (active)
42 | CCCc1nc2c(=O)n(C)c(=O)nc-2n(C)n1 | 79% (active)
43 | Cc1ccc2[nH]c(=O)cc(C(=O)OCC(=O)c3ccccc3)c2c1 | 70.6% (active)
44 | CCCCC(C(=O)OCC)C(N)Cc1ccc(F)cc1 (centres undefined) | 89.5% (active)
45 | Cc1cc2ncc(Cl)nc2cc1C | 59.3% (active)
46 | O=C(COc1ccc(/C=N/NC(=O)c2ccc(O)cc2)cc1)Nc1cccc([N+](=O)[O-])c1 | 56.7% (active)
47 | O=C(COC(=O)c1cc(-c2cccs2)nn1-c1ccccc1)Nc1ccc(F)c([N+](=O)[O-])c1 | -7.7% (inactive)
48 | COc1cc2c(C#N)c(N3CCCC3)nc(N)c2c(N)n1 | -2.4% (inactive)
49 | O=C(O)C1Nc2c(O)cccc2C2C=CCC12 (centres undefined) | 52% (active)
50 | CN(C)S(=O)(=O)N1CCN(S(=O)(=O)c2ccc3ccccc3c2)CC1 | 71.6% (active)
51 | Cc1ccc(OCc2cc(C(=O)NC3CCOC3)no2)cc1C (centres undefined) | -2.1% (inactive)
52 | Cc1ccc(N2C(=O)c3ccc(C(=O)O)cc3C2=O)cc1C | -1.9% (inactive)
53 | CCOC(=O)C1CCN(C(=O)Nc2ccc3nc(C)c(C)nc3c2)CC1 | -2.2% (inactive)
54 | Clc1ccc(-c2ccn[nH]2)cc1 | -8.1% (inactive)
55 | CCn1cc(C(=O)NCCCN(CC(C)C)CC(C)C)c(=O)c2cc(S(=O)(=O)N(C)C3CCCCC3)ccc21 | -0.6% (inactive)
56 | Cn1c(=O)c2ncn(CC(=O)N/N=C/c3ccco3)c2n(C)c1=O | -9.9% (inactive)
57 | Cc1cc(/C=N/n2cnnc2)c(O)c([N+](=O)[O-])c1 | -3.1% (inactive)
58 | CCN(CCCNC(=O)COc1cc(=O)n(CC)c2ccccc12)Cc1ccccc1 | 6.1% (inactive)
59 | N#C/C(=C/c1ccc(OCc2ccc(C(=O)O)cc2)cc1)C(=O)Nc1ccccc1 | -4.6% (inactive)
